Screen size: about 420,000 compounds; about 64,000 (15%) were called active. About 27% were inconclusive and are not listed. Calls come from the whole dose curve; as a rule, active = well fitted inhibition curve with a large enough effect; inconclusive = small, poorly fitted or top-dose-only effect; inactive = flat fitted curve, though single readings scatter. Only a sample is shown. A call without a number means that no potency is given here.

The results in this text go back to PubChem BioAssay AID686978 (National Center for Advancing Translational Sciences (NCATS), 2013).
Potency is the fitted concentration of half-maximal effect.

This assay can be described thus: qHTS for Inhibitors of human tyrosyl-DNA phosphodiesterase 1 (TDP1): qHTS in cells in absence of CPT. Note: nearly all actives have a fitted effect of over 55% in size. The note with it: DT40 Tdp1-/- hTDP1 cells, no CPT, ATP luminescence, 48 h; activity change, negative = growth inhibition: at 46.2 µM (top of the series). The method, boiled down: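 Growth kinetics read by CellTiter-Glo luminescence after ≥48 hr at 37 °C. Cells: DT40 Tdp1-/- stably carrying human TDP1, 400 per well, compound exposure in the absence of CPT (DMSO vehicle).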
(qHTS replaces the single test concentration by a dilution series.)
`CC1(C)S[C@@H]2[C@H](NC(=O)COc3ccccc3)C(=O)N2C1C(=O)OCc1ccccc1` (stereo partly specified): the Potency result is “inactive”.

In the case of `C=CCC[C@@H](Cc1ccc(F)cc1)C(=O)OC[C@@H](C)NC(=O)[C@H](CC=C)CC(=O)N(CCO)Cc1ccccc1`, the Potency was 8.2 µM (active).

Regarding `CCN(CC)CCCN=Cc1c(O)n(-c2ccc(C)cc2)c(=O)c2ccccc12`, the Potency entry was “inactive”.

For `Cc1ccc(S(=O)(=O)Nc2nc(C)cc(-n3nc(C)cc3C)n2)cc1`, the Potency result is “inactive”.

As for `COc1ccccc1/C=C/c1nc(C#N)c(NC(C)c2ccccc2)o1` (stereo unspecified), the Potency was 16.4 µM (active).

Turning to `CCCC(=O)Nc1c(O)c2ccccc2[nH]c1=O`, the Potency result is “inactive”.

With `O=C(NCc1ccco1)/C(=C/c1cccc([N+](=O)[O-])c1)NC(=O)c1ccco1`, the Potency entry was “inactive”.

As for `CCc1n[nH]c(=S)n1/N=C/c1c[nH]c2ccc(Br)cc12`, the Potency was 18.4 µM (active).

On to `Cc1c(NC(=O)C(C)OC(=O)c2ccccc2O)c(=O)n(-c2ccccc2)n1C` (stereo unspecified), for which the Potency entry was “inactive”.

Turning to `COc1ccccc1NC(=O)CN1C(=O)c2ccccc2Sc2ccc(C(=O)N3CCCC3)cc21`, the Potency result was “inactive”.

`CCC(C)[C@H]1COCCS(=O)(=O)N1Cc1ccc(C)cc1` (stereo partly specified): the Potency result was “inactive”.

Take `CCOc1cc(C2C(C(=O)Nc3ccc(OC)cc3)=C(C)Nc3nc(SC)nn32)ccc1O` (stereo unspecified): the Potency result was “inactive”.

On to `COc1cccc(CNC(=O)C2CCCN(S(=O)(=O)N3CC(C)CC(C)C3)C2)c1` (stereo unspecified), for which the Potency result was “inactive”.

Consider `COc1ccc(-c2noc(CCC(=O)N3CCN(c4cccc(C)c4)CC3)n2)cc1`, for which the Potency was 13 µM (active).

With `CCNC(=O)Nc1ccc(S(=O)(=O)Nc2cnc(C)nc2C)cc1`, the Potency result was “inactive”.

`CCCCCn1c(CCNC(=O)c2ccc(F)cc2)nc2ccccc21`: the Potency is 18.4 µM (active).

As to `COc1ccc(CCNS(=O)(=O)c2ccc(F)cc2)cc1OC`, the Potency entry was “inactive”.

For `Cc1noc(C)c1COc1ccccc1C(=O)N(C)CC(=O)Nc1cccc(F)c1`, the Potency result was “inactive”.

For the compound `Cc1ccc(C)c(N2C(=O)CS/C2=N\NC(=O)c2ccccc2Cl)c1`, the Potency entry is “inactive”.

In the case of `COc1cc(OC)c(N(C)C(=O)c2cc3c(=O)oc4ccccc4c3s2)cc1Cl`, the Potency result was “inactive”.

Consider `Cc1cc(=O)n2nc(N3CCCC(C(=O)N4CCN(C)CC4)C3)sc2n1` (stereo unspecified), for which the Potency entry is “inactive”.

Turning to `O=S(=O)(c1ccc(Br)cc1)n1ccc2ccccc21`, the Potency was 18.4 µM (active).

As to `CCSCc1nc(N)nc(NCCc2ccccc2)n1`, the Potency entry is “inactive”.

`N/C(=N/O)c1cccn1Cc1ccccc1[N+](=O)[O-]`: the Potency entry is “inactive”.

Take `CCOc1cc(NS(=O)(=O)c2ccc(OC)cc2)c(OCC)cc1NC(C)=O`: the Potency result is “inactive”.

With `O=C(CC12CC3CC(CC(C3)C1)C2)NCc1ccco1`, the Potency result is “inactive”.

As to `CCCN(CC(=O)Nc1ccc(OC)c(OC)c1)CC(=O)Nc1ccc(F)c(F)c1F`, the Potency result is “inactive”.

Consider `COc1cc(CN2CCC(n3nccc3NC(=O)CCCc3ccccc3)CC2)ccc1O`, for which the Potency result is “inactive”.

For `Cc1ccc(S(=O)(=O)C2(S(=O)(=O)c3ccc(C)cc3)CCCC2)cc1`, the Potency was 6.51 µM (active).

Take `CN1CCCN(C(=O)C2CCCCC2)CC1`: the Potency entry is “inactive”.

Turning to `COc1cc(OC)c(NC(=O)c2cnc(N3CCCC3)nc2C)cc1Cl`, the Potency entry is “inactive”.

Regarding `O=C(NC1CCCCC1)c1cc(C2CC2)on1`, the Potency result is “inactive”.

For `O=C(O)c1ccc(/C=N/NC(=S)NCc2ccccc2)cc1`, the Potency entry was “inactive”.

As to `COc1ccc(CCNc2cc(C)nc3c(-c4ccc(Cl)cc4)c(C)nn23)cc1OC`, the Potency was 18.4 µM (active).

With `CCOC(=O)N1CCC(N2Cc3cccc(C(=O)Nc4c(C)cccc4CC)c3C2=O)CC1`, the Potency is 23.1 µM (active).

On to `Cc1ccc(C)c(S(=O)(=O)c2nnn3c2nc(N2CCOCC2)c2sccc23)c1`, for which the Potency was 23.1 µM (active).

Regarding `CCc1ccc(N2CC(C(=O)N3CCCCCC3)CC2=O)cc1` (stereo unspecified), the Potency result is “inactive”.

For the compound `COc1ccc(C)cc1-n1nnnc1SCc1nc2ccccc2c(=O)[nH]1`, the Potency is 9.2 µM (active).

In the case of `Cc1nnc(SCC(=O)N2CCOCC2)[nH]c1=O`, the Potency result is “inactive”.

As to `COc1cc(C(=O)OCc2cc(=O)n3ccsc3n2)ccc1OC(C)C`, the Potency was 20.6 µM (active).

As for `CCOc1ccc(CC(=O)Nc2ccc(S(=O)(=O)Nc3cc(C)on3)cc2)cc1OCC`, the Potency entry was “inactive”.

`Cc1ccc(NS(=O)(=O)c2ccc(C(C)(C)C)cc2)cn1`: the Potency result is “inactive”.

In the case of `COC(=O)CSc1nc(C2CC2)nc2ccccc12`, the Potency result was “inactive”.

For the compound `Nc1ccc2nc3c(=O)[nH]c(=S)[nH]c3nc2c1`, the Potency entry is “inactive”.

On to `CCN(CC)C(=O)CSc1nc2ccccc2n1CC(=O)N1CCN(c2ccccc2OC)CC1`, for which the Potency entry is “inactive”.

In the case of `COc1ccc(CCOC2OC(CO)C(OC(=O)/C=C/c3ccc(O)c(OC)c3)C(O[C@H]3O[C@@H](C)[C@H](O)[C@@H](O)[C@H]3O)C2O)cc1O` (stereo partly specified), the Potency entry was “inactive”.

Turning to `O=C(CCC(=O)n1ncc2ccccc21)NCc1ccccc1Cl`, the Potency entry is “inactive”.

With `COc1ccc(C(=O)COC(=O)CNC(=O)c2cccs2)cc1Br`, the Potency result was “inactive”.

In the case of `O=C(Cc1ccc(Br)cc1)NCCc1ccccc1`, the Potency entry was “inactive”.

Take `CCN(CCO)C(=S)Nc1cc(C(=O)OC)ccc1C(=O)OC`: the Potency result was “inactive”.

In the case of `CCOc1cc(CNCc2ccccn2)ccc1OCC(=O)NC(C)(C)C`, the Potency result was “inactive”.

Regarding `COc1ncnc2c1N=C1CC(C)(C)CC(N)=C1S2`, the Potency entry is “inactive”.

For the compound `COc1ccc(Nc2nc(N)nc(CSC(=S)N3CCC(C)CC3)n2)cc1`, the Potency entry is “inactive”.

As to `CC(C)c1ccc(NC(=O)C2CCCN(S(=O)(=O)c3cccnc3)C2)cc1` (stereo unspecified), the Potency was 7.31 µM (active).

With `Cc1cccc(-c2cc(=O)c3cc(C)ccc3o2)c1`, the Potency entry was “inactive”.

With `O=C(O)c1ccc2c(c1)N(Cc1ccc(F)cc1)C(=O)c1ccccc1S2=O` (stereo unspecified), the Potency was 14.6 µM (active).

On to `CCCSc1nc2c(c(=O)[nH]c(=O)n2C)n1CCc1ccccc1`, for which the Potency entry was “inactive”.

On to `CCn1c(N)c(Br)c(=O)[nH]c1=O`, for which the Potency entry is “inactive”.

As for `CN(C(=O)COC(=O)Cc1ccccc1[N+](=O)[O-])C1CCS(=O)(=O)C1` (stereo unspecified), the Potency result is “inactive”.

`O=C(C1CCN(C2CCN(Cc3ccc4cc(F)ccc4n3)CC2)CC1)N1CCCC1`: the Potency entry is “inactive”.

On to `COc1ccc(Cn2cccc(NC(=O)Nc3ccc(C#N)cc3)c2=O)cc1`, for which the Potency result was “inactive”.
